# Calls of active or inactive are those of the source. Rule for the calls: active = hit-call score of the fitted dose curve at least 0.9, where 1 is the maximum; inactive = score below 0.9.
# Experiments:
# [1] = ATG_CRE_CIS: Attagene CIS-FACTORIAL HepG2 Assay for human cAMP Responsive Element (CRE) binding protein 3 (AID 2282926); conditions: HepG2 CRE cis-reporter, Attagene multiplexed mRNA; actives raise or lower the signal
# Method in brief: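 Transfected HepG2 were treated for 24 hours, then RNA was extracted and reporter cDNA amplified with sequence-specific primers. Labelled fragments were separated by capillary electrophoresis, and the CRE signal was fitted bidirectionally with DMSO as baseline.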
# [2] = target: CCAAT/enhancer-binding protein beta (Homo sapiens) (UniProt P17676); experiment: ATG_C_EBP_CIS: Attagene CIS-FACTORIAL HepG2 Assay for human CCAAT/Enhancer Binding Protein (C/EBP) beta (AID 2282927); conditions: HepG2 Attagene cis-factorial transcription factor reporter; actives raise or lower the signal
# Method in brief: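 Endogenous C/EBPb-driven reporter transcripts measured in transfected human HepG2 cells at 24 h via RT-PCR and capillary electrophoresis of labelled fragments. Activity fitted in both directions relative to DMSO baseline.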
# [3] = ATG_CMV_CIS: Attagene CIS-FACTORIAL HepG2 Assay for human CMV (Internal Marker) (AID 2282928); conditions: HepG2 CMV promoter reporter, transcription factor profiling; actives raise or lower the signal;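 note: endpoint acts as a background internal control marker rather than a target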
# Method in brief: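 CMV internal-marker background readout in transiently transfected HepG2 cells bearing cis-regulated reporter units. Reporter mRNA is measured 24 h after dosing by RT-PCR and capillary electrophoresis, with bidirectional fitting against DMSO.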
# [4] = ATG_DR4_LXR_CIS: Attagene CIS-FACTORIAL HepG2 Assay for human Liver X Receptor (LXR), DR4 submotif (AID 2282929); conditions: HepG2 Attagene DR4 cis-reporter, mRNA transcription; actives raise or lower the signal
# Method in brief: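 Total RNA from 24 h-treated, MRTU-transfected HepG2 cells underwent reverse transcription, PCR, fluorescent primer extension and restriction digestion before capillary electrophoresis. Both increases and decreases in reporter signal were fitted against DMSO.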
# [5] = target: Aryl hydrocarbon receptor (Homo sapiens) (UniProt P35869); experiment: ATG_Ahr_CIS: Attagene CIS-FACTORIAL HepG2 Assay for human Aryl Hydrocarbon Receptor (Ahr) (AID 2282930); conditions: HepG2 AhR cis-factorial reporter transcription; actives raise or lower the signal
# Method in brief: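 Reporter mRNA levels, quantified by RT-PCR and fluorescent capillary electrophoresis, reflect endogenous AhR transcriptional activity in HepG2 cells carrying transfected cis-promoter reporter constructs. Readout at 24 h post-dose; gain or loss fitted against DMSO baseline.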
# [6] = ATG_AP_1_CIS: Attagene CIS-FACTORIAL HepG2 Assay for human Activator Protein 1 (AP-1) (AID 2282931); conditions: HepG2 Attagene cis-factorial AP-1 reporter mRNA; actives raise or lower the signal
# Method in brief: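 HepG2, transient cis-reporter transfection; 24 h; readout RT-PCR/CE fluorescence; DMSO baseline, gain and loss fitted.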
# [7] = ATG_AP_2_CIS: Attagene CIS-FACTORIAL HepG2 Assay for human Activator Protein 2 (AP-2) (AID 2282932); conditions: HepG2 AP-2 cis-reporter, Attagene transcription factor profiling; actives raise or lower the signal
# Method in brief: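 Step one: transient transfection of HepG2 with reporter transcription units. Step two: 24 h chemical exposure. Step three: RNA extraction, RT-PCR, labelled fragment analysis by capillary electrophoresis; DMSO serves as baseline.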
# [8] = ATG_BRE_CIS: Attagene CIS-FACTORIAL HepG2 Assay for human Bone Morphogenetic Protein (BMP) Response Element (BRE) (AID 2282933); conditions: HepG2 BMP response element reporter, Attagene transcription factor profiling; actives raise or lower the signal
# Method in brief: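 HepG2 cells transiently transfected with multiplexed cis-element reporter units were dosed with chemical for 24 h. Reporter mRNA was measured by RT-PCR with fluorescent labelling, HpaI digestion and capillary electrophoresis; bidirectional fitting relative to DMSO.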
# [9] = target: Retinoic acid receptor alpha (Homo sapiens) (UniProt P10276); experiment: ATG_DR5_RAR_CIS: Attagene CIS-FACTORIAL HepG2 Assay for human Retinoic Acid Receptor Alpha (RARE), DR5 submotif (AID 2282934); conditions: HepG2 Attagene cis-factorial RARE DR5 reporter, mRNA; actives raise or lower the signal
# Method in brief: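 Reporter transcripts from a DR5-regulated unit, measured via RT-PCR plus capillary electrophoresis, reflect endogenous RAR activity in transiently transfected human HepG2 liver cells. Exposure lasted 24 h; gain or loss of signal scored against DMSO.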
# [10] = target: Transcription factor E2F1 (Homo sapiens) (UniProt Q01094); experiment: ATG_E2F_CIS: Attagene CIS-FACTORIAL HepG2 Assay for human E2F Transcription Factor 1 (AID 2282935); conditions: HepG2 Attagene cis-reporter, E2F reporter RNA transcripts; actives raise or lower the signal
# Method in brief: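 Total RNA from 24 h-treated, reporter-transfected HepG2 cells undergoes DNase I treatment, oligo(dT) reverse transcription, PCR and 6-FAM primer extension before capillary electrophoresis.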
# [11] = ATG_E_Box_CIS: Attagene CIS-FACTORIAL HepG2 Assay for human Enhancer Box (E-box) (AID 2282936); conditions: HepG2 E-box cis-reporter transcription, actives raise or lower the signal
# Method in brief: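 DMSO served as negative control and baseline for bidirectional fitting. Human hepatoma HepG2 cells, transiently transfected with cis-reporter constructs, were dosed 24 h; reporter mRNA read by RT-PCR and capillary electrophoresis.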
# [12] = ATG_M_61_CIS: Attagene CIS-FACTORIAL HepG2 Assay for M61 Transcription Factor (Internal Marker) (AID 2282937); conditions: HepG2 Attagene CIS-FACTORIAL M61 internal marker reporter; actives raise or lower the signal
# Method in brief: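 Transfect HepG2 with MRTUs; dose 24 h; isolate RNA; reverse-transcribe with DNase I treatment; PCR-amplify, FAM-label and cut with HpaI for 2 h at 37 C; resolve by CE. Bidirectional fitting against DMSO.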
# [13] = ATG_EGR_CIS: Attagene CIS-FACTORIAL HepG2 Assay for human Early Growth Response 1 (EGR1) (AID 2282938); conditions: HepG2 Attagene CIS-FACTORIAL EGR reporter mRNA; actives raise or lower the signal
# Method in brief: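 After a 24 h treatment of transiently transfected HepG2 cells, total RNA was reverse-transcribed and reporter sequences PCR-amplified, labelled and run on capillary electrophoresis. Reporters sit under cis-regulatory promoters sensing endogenous factors.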
# [14] = ATG_M_19_CIS: Attagene CIS-FACTORIAL HepG2 Assay for M19 Transcription Factor (Internal Marker) (AID 2282939); conditions: HepG2 Attagene CIS-FACTORIAL M19 internal marker reporter; actives raise or lower the signal
# Method in brief: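 HepG2 cells transiently transfected with cis-regulated multiple reporter transcription units were dosed for 24 h; reporter mRNA was quantified by RT-PCR, 6-FAM primer-extension labelling, HpaI digestion and capillary electrophoresis, with bidirectional fitting against DMSO baseline.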
# [15] = ATG_ERE_CIS: Attagene CIS-FACTORIAL HepG2 Assay for Estrogen Response Element (ERE) (AID 2282940); conditions: HepG2 ERE cis-reporter, Attagene RNA transcript; actives raise or lower the signal
# Method in brief: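 HepG2 cells transiently transfected with cis-promoter-driven multiplexed reporter transcription units report endogenous TF activity. After 24 h compound exposure, reporter mRNA is quantified by RT-PCR with capillary electrophoresis fluorescence; bidirectional fitting versus DMSO baseline.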
# [16] = ATG_Ets_CIS: Attagene CIS-FACTORIAL HepG2 Assay for human Erythroblast Transformation Specific (ETS) (AID 2282941); conditions: HepG2 ETS cis-reporter transcription, actives raise or lower the signal
# Method in brief: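 HepG2 cells transfected with multiple cis-regulated reporter units measuring endogenous ETS-driven transcription, 24 h after dosing. Reporter mRNA quantified by RT-PCR with capillary electrophoresis; bidirectional fit relative to DMSO.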
# [17] = target: Hepatocyte nuclear factor 3-beta (Homo sapiens) (UniProt Q9Y261); experiment: ATG_FoxA2_CIS: Attagene CIS-FACTORIAL HepG2 Assay for human Forkhead box A2 (FOXA2) (AID 2282942); conditions: HepG2 cis-reporter transcription factor activity, 24 h; actives raise or lower the signal
# Method in brief: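 24 h dosing of HepG2 bearing cis-reporter constructs; mRNA readout by RT-PCR/CE fluorescence; bidirectional fit, DMSO baseline.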
# [18] = ATG_FoxO_CIS: Attagene CIS-FACTORIAL HepG2 Assay for human Forkhead box O (FoxO) (AID 2282943); conditions: HepG2 Attagene cis-reporter, FoxO element, mRNA; actives raise or lower the signal
# Method in brief: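 Endogenous transcription factor activity read from multiplexed cis-promoter reporter transcripts in transiently transfected HepG2, 24 h after dosing. Reporter RNA measured via RT-PCR plus capillary electrophoresis of FAM-labeled products; gain or loss relative to DMSO.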
# [19] = ATG_GATA_CIS: Attagene CIS-FACTORIAL HepG2 Assay for human GATA Binding Protein (AID 2282944); conditions: HepG2 GATA cis-element reporter, Attagene multiplex mRNA; actives raise or lower the signal
# Method in brief: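 HepG2 cells transiently transfected with multiplexed cis-element reporter units reflecting endogenous transcription factor activity; reporter mRNA measured after 24 h dosing by RT-PCR, 6-FAM labeling, HpaI digestion and capillary electrophoresis. Bidirectional fitting versus DMSO baseline.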
# [20] = ATG_GLI_CIS: Attagene CIS-FACTORIAL HepG2 Assay for human Zinc Finger Protein GLI1 (AID 2282945); conditions: HepG2, Attagene cis-factorial reporter mRNA, GLI element; actives raise or lower the signal
# Method in brief: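 Bidirectional curve fits relative to DMSO, using reporter mRNA levels from RT-PCR plus capillary electrophoresis. Cells were HepG2 transiently carrying cis-regulated reporter constructs, harvested 24 h after dosing.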
# Sequence of Transcription factor E2F1 (Homo sapiens) (Q01094 whole entry, looked up): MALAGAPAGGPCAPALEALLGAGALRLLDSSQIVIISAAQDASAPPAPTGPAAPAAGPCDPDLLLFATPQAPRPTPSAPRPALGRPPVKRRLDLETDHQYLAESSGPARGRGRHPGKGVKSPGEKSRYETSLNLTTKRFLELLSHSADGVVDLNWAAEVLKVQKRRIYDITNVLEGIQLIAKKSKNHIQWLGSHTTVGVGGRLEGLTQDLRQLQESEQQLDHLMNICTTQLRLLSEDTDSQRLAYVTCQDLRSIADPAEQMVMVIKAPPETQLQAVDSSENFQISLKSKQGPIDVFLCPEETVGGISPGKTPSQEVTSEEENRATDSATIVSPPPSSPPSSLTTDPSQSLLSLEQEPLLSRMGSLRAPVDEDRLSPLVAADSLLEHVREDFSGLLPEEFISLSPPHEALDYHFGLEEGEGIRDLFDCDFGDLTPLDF
# Sequence of Retinoic acid receptor alpha (Homo sapiens) (P10276 whole entry, looked up): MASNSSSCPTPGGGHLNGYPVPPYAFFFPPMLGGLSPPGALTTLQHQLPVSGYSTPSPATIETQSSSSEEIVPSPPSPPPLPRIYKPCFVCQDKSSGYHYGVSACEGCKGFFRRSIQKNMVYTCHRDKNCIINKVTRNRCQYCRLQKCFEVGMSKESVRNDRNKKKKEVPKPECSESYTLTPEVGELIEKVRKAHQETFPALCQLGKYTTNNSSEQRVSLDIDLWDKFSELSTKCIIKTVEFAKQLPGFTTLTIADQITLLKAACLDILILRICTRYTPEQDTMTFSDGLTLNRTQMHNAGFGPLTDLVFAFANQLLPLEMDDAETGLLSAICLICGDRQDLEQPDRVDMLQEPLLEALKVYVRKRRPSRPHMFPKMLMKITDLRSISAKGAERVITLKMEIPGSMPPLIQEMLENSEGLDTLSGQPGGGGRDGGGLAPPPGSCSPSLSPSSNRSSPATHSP
# Sequence of Aryl hydrocarbon receptor (Homo sapiens) (P35869 whole entry, looked up): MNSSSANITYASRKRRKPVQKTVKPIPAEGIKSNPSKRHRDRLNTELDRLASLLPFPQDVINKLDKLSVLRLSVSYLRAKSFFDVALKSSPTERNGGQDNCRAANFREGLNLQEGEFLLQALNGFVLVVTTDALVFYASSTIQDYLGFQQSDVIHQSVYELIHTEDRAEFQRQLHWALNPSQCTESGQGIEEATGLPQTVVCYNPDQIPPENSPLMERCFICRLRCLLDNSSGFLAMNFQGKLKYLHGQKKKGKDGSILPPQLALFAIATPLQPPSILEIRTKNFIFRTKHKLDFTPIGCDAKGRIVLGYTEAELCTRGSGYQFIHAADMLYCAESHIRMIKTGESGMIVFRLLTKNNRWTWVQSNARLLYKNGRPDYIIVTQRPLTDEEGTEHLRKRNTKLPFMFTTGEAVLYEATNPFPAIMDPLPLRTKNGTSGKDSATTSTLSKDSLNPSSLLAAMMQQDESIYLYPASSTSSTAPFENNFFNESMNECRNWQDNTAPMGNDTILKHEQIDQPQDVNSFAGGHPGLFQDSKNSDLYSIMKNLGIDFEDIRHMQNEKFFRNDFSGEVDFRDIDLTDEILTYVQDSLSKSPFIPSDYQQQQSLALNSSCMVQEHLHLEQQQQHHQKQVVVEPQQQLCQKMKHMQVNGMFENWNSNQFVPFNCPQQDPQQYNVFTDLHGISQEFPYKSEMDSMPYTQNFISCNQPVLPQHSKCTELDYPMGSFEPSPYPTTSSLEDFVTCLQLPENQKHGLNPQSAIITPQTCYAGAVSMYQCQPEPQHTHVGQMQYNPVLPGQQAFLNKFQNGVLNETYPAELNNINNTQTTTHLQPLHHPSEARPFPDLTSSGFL
# Sequence of CCAAT/enhancer-binding protein beta (Homo sapiens) (P17676 whole entry, looked up, the tested form may be a part): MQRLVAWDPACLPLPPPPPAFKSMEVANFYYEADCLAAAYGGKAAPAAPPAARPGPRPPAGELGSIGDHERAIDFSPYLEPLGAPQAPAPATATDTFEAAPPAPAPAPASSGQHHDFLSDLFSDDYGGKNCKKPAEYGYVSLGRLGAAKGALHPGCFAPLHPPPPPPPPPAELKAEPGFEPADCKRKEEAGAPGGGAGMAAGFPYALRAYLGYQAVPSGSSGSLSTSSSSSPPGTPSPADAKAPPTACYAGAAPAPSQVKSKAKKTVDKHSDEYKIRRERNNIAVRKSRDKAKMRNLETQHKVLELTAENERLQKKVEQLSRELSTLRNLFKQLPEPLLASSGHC
# Sequence of Hepatocyte nuclear factor 3-beta (Homo sapiens) (Q9Y261 whole entry, looked up): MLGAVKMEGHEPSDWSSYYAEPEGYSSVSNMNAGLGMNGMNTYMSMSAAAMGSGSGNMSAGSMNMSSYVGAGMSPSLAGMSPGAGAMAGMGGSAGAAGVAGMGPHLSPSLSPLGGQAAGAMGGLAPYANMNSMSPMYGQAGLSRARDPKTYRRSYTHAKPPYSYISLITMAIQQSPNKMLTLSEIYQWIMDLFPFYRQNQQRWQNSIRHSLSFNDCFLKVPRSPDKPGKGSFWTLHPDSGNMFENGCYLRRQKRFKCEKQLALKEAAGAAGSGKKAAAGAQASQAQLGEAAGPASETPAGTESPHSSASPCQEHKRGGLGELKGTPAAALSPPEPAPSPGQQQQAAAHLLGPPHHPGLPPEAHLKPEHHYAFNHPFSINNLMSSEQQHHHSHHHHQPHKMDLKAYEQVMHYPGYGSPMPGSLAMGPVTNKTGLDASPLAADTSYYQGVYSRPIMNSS
compound,measurement,setting,value
O=C(c1ccccc1)c1ccc(O)c(O)c1O,outcome,[1],inactive
same,outcome,[2],inactive
same,outcome,[3],inactive
same,outcome,[4],inactive
same,AC50,[5],84.4 µM (active)
same,outcome,[6],inactive
same,outcome,[7],inactive
same,outcome,[8],inactive
same,outcome,[9],inactive
same,outcome,[10],inactive
same,outcome,[11],inactive
same,outcome,[12],inactive
same,outcome,[13],inactive
same,outcome,[14],inactive
same,AC50,[15],27 µM (active)
same,outcome,[16],inactive
same,outcome,[17],inactive
same,outcome,[18],inactive
same,outcome,[19],inactive
same,outcome,[20],inactive
Nc1ccc2cc3ccccc3cc2c1,outcome,[1],inactive
same,outcome,[2],inactive
same,outcome,[3],inactive
same,outcome,[4],inactive
same,outcome,[5],inactive
same,outcome,[6],inactive
same,outcome,[7],inactive
same,outcome,[8],inactive
same,outcome,[9],inactive
same,outcome,[10],inactive
same,outcome,[11],inactive
same,outcome,[12],inactive
same,outcome,[13],inactive
same,outcome,[14],inactive
same,AC50,[15],8.48 µM (active)
same,outcome,[16],inactive
same,outcome,[17],inactive
same,outcome,[18],inactive
same,outcome,[19],inactive
same,outcome,[20],inactive
O=C(Oc1ccccc1)c1ccc2ccccc2c1O,outcome,[1],inactive
same,outcome,[2],inactive
same,outcome,[3],inactive
same,outcome,[4],inactive
same,AC50,[5],17 µM (active)
same,AC50,[6],97.4 µM (active)
same,outcome,[7],inactive
same,AC50,[8],76.2 µM (active)
same,outcome,[9],inactive
same,outcome,[10],inactive
same,AC50,[11],37.2 µM (active)
same,outcome,[12],inactive
same,AC50,[13],48.7 µM (active)
same,outcome,[14],inactive
same,AC50,[15],31.2 µM (active)
same,outcome,[16],inactive
same,outcome,[17],inactive
same,outcome,[18],inactive
same,outcome,[19],inactive
same,outcome,[20],inactive
